# In ChEMBL document CHEMBL1961873, “Compounds: GSK PKIS; Assays: Nanosyn kinase panel” (2012):
# Assays:
# [1] = target: Glycogen synthase kinase-3 beta (Homo sapiens) (UniProt P49841); details: at 1 µM;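 further: reported values are mean percent inhibition of GSK3B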
# [2] = target: Homeodomain-interacting protein kinase 1 (Homo sapiens) (UniProt Q86Z02); details: at 0.1 µM
# [3] = target: Homeodomain-interacting protein kinase 1 (Homo sapiens) (UniProt Q86Z02); details: at 1 µM
# [4] = target: T1, Homeodomain-interacting protein kinase 4 (Homo sapiens) (UniProt Q8NE63); details: at 0.1 µM
# T1 sequence (whole entry): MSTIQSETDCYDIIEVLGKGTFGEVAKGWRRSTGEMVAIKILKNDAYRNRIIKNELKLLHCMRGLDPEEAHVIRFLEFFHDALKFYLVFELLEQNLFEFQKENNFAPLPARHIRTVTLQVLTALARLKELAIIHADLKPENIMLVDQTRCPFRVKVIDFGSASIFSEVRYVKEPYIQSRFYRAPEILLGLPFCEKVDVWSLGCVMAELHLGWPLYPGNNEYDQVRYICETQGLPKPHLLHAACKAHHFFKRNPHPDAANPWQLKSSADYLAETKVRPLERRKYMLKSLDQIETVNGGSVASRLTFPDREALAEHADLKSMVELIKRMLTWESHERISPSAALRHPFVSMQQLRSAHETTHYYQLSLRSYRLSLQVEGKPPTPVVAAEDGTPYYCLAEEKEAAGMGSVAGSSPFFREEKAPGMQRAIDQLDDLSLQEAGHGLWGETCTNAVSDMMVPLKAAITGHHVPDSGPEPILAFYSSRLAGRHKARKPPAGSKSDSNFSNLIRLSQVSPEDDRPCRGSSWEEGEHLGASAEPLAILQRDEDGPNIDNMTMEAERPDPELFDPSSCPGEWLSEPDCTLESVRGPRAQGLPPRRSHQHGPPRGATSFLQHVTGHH
# [5] = target: T1, Homeodomain-interacting protein kinase 4 (Homo sapiens); details: at 1 µM
# [6] = target: Mitogen-activated protein kinase 9 (Homo sapiens) (UniProt P45984); details: at 0.1 µM
# [7] = target: Mitogen-activated protein kinase 9 (Homo sapiens) (UniProt P45984); details: at 1 µM
# [8] = target: Mitogen-activated protein kinase 1 (Homo sapiens) (UniProt P28482); details: at 0.1 µM
# [9] = target: Mitogen-activated protein kinase 1 (Homo sapiens) (UniProt P28482); details: at 1 µM
# [10] = target: Mitogen-activated protein kinase 3 (Homo sapiens) (UniProt P27361); details: at 0.1 µM
# [11] = target: Mitogen-activated protein kinase 3 (Homo sapiens) (UniProt P27361); details: at 1 µM
# [12] = target: SRSF protein kinase 3 (Homo sapiens) (UniProt Q9UPE1); details: at 0.1 µM
# [13] = target: SRSF protein kinase 3 (Homo sapiens) (UniProt Q9UPE1); details: at 1 µM
# [14] = target: Mitogen-activated protein kinase 14 (Homo sapiens) (UniProt Q16539); details: at 0.1 µM
# [15] = target: Mitogen-activated protein kinase 14 (Homo sapiens) (UniProt Q16539); details: at 1 µM
# [16] = target: Mitogen-activated protein kinase 11 (Homo sapiens) (UniProt Q15759); details: at 0.1 µM
# [17] = target: Mitogen-activated protein kinase 11 (Homo sapiens) (UniProt Q15759); details: at 1 µM
# [18] = target: T2, Mitogen-activated protein kinase 13 (Homo sapiens) (UniProt O15264); details: at 0.1 µM
# T2 sequence (whole entry): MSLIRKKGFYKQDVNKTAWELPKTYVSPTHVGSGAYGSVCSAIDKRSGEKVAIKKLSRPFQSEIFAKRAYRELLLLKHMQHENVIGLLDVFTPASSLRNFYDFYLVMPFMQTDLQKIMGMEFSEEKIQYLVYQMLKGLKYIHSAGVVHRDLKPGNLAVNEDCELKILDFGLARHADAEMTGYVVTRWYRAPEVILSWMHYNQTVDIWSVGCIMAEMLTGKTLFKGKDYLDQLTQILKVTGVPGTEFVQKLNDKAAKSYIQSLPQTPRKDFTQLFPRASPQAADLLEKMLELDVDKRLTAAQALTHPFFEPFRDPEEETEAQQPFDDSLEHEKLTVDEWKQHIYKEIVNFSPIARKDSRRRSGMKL
# [19] = target: T2, Mitogen-activated protein kinase 13 (Homo sapiens); details: at 1 µM
# [20] = target: T3, Mitogen-activated protein kinase 12 (Homo sapiens) (UniProt P53778); details: at 0.1 µM
# T3 sequence (whole entry): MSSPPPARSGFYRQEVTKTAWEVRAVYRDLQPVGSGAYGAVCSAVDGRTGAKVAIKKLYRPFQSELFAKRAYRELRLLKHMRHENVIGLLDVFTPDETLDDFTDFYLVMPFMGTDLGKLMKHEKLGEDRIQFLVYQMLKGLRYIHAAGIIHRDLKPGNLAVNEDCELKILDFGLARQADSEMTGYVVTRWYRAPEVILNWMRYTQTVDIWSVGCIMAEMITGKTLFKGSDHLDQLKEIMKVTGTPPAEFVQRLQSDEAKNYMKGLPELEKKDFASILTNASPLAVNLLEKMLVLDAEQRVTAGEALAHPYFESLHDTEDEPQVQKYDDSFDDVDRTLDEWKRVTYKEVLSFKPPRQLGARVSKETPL
# Chain of Mitogen-activated protein kinase 14 (Homo sapiens) (Q16539 whole entry): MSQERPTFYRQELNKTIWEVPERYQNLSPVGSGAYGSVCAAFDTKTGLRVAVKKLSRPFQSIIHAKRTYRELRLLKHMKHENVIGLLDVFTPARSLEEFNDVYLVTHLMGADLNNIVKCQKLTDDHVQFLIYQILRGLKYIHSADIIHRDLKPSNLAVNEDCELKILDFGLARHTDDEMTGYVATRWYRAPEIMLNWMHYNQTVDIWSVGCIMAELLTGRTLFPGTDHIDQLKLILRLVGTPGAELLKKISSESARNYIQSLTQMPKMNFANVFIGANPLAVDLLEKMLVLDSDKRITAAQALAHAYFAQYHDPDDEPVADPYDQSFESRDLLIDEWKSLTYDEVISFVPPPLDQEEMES
# Chain of Homeodomain-interacting protein kinase 1 (Homo sapiens) (Q86Z02 whole entry, looked up): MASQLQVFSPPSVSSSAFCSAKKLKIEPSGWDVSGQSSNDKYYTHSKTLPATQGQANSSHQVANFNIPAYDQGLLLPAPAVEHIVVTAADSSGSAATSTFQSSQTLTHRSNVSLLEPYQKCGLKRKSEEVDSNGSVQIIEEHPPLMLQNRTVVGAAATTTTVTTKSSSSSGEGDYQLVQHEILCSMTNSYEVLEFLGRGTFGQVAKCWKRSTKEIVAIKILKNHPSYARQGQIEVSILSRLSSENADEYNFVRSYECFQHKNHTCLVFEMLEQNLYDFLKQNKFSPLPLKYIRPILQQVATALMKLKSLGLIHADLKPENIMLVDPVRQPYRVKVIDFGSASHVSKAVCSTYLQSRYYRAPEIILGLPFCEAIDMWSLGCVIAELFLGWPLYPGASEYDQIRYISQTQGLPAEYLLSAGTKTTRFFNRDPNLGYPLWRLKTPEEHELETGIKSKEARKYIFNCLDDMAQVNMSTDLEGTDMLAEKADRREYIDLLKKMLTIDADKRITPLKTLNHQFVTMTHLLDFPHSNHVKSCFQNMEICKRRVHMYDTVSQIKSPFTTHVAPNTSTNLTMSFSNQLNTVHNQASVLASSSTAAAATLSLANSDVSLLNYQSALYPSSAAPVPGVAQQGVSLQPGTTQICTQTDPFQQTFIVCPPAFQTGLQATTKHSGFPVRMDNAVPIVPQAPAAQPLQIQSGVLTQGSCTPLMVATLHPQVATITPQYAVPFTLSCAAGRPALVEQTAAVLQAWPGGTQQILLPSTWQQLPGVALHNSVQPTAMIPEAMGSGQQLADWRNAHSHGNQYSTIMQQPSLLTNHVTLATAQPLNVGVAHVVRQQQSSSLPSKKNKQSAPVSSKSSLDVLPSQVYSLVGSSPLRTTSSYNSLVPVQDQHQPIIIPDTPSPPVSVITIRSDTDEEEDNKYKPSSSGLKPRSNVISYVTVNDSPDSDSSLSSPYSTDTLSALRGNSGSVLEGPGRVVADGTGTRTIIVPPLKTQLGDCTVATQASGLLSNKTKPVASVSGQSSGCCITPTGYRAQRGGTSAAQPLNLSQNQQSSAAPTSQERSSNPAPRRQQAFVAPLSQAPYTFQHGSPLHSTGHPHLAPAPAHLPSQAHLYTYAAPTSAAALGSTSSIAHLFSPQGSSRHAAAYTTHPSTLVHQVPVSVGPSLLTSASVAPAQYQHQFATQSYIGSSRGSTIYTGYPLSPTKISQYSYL
# Chain of Mitogen-activated protein kinase 9 (Homo sapiens) (P45984 whole entry, looked up): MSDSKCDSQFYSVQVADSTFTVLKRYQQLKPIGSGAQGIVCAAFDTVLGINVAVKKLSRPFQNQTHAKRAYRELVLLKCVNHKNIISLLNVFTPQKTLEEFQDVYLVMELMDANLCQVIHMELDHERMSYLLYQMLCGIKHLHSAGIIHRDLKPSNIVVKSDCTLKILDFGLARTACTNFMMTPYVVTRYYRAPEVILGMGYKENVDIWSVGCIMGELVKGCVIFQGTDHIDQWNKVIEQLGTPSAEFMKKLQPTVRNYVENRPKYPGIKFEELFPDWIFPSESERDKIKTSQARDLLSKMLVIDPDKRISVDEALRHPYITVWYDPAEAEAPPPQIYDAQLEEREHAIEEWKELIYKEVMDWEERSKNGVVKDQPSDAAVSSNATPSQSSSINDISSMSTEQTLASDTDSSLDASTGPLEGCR
# Chain of Mitogen-activated protein kinase 3 (Homo sapiens) (P27361 whole entry): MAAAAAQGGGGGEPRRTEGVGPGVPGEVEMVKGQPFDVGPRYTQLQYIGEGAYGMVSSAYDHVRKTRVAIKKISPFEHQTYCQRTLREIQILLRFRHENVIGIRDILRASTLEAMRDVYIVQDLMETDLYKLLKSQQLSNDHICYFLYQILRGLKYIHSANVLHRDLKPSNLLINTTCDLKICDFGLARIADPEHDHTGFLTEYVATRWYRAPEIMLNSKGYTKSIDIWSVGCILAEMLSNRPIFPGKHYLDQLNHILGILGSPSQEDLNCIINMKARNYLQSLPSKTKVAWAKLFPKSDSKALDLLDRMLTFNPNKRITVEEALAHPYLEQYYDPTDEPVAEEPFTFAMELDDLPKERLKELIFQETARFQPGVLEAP
# Chain of Mitogen-activated protein kinase 1 (Homo sapiens) (P28482 whole entry): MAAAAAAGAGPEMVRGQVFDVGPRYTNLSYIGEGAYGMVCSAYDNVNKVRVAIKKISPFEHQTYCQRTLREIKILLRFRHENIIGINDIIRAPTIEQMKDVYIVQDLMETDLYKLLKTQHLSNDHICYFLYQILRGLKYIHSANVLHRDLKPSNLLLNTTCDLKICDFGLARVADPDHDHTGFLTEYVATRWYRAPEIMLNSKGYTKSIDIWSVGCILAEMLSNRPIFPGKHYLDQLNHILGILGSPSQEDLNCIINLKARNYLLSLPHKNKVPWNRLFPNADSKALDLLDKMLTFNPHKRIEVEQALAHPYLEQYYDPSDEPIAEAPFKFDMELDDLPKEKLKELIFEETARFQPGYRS
# Chain of Mitogen-activated protein kinase 11 (Homo sapiens) (Q15759 whole entry): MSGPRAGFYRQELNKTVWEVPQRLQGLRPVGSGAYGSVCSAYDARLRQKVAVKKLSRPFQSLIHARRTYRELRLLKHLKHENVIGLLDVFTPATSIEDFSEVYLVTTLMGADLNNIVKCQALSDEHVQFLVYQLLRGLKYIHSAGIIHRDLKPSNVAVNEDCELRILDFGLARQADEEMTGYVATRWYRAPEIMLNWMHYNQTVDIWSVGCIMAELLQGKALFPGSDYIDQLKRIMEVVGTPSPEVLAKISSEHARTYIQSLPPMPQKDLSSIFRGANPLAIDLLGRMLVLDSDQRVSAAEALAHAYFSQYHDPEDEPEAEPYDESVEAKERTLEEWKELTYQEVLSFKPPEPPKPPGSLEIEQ
# Chain of SRSF protein kinase 3 (Homo sapiens) (Q9UPE1 whole entry): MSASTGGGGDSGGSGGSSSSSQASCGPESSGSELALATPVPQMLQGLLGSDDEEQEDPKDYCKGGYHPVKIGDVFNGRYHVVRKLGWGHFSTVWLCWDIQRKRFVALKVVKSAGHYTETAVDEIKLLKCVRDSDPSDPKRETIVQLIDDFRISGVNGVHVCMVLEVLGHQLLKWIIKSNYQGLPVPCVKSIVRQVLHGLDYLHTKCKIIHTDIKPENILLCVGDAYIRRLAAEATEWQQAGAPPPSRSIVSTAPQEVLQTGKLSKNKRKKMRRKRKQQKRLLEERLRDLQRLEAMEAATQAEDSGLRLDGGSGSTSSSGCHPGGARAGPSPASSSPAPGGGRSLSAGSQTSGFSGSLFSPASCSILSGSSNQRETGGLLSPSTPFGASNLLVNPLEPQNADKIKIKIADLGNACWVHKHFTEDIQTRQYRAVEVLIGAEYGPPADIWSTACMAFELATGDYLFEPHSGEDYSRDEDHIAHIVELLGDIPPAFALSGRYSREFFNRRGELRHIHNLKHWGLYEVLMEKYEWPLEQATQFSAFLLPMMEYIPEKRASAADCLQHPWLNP
# Chain of Glycogen synthase kinase-3 beta (Homo sapiens) (P49841 whole entry, looked up): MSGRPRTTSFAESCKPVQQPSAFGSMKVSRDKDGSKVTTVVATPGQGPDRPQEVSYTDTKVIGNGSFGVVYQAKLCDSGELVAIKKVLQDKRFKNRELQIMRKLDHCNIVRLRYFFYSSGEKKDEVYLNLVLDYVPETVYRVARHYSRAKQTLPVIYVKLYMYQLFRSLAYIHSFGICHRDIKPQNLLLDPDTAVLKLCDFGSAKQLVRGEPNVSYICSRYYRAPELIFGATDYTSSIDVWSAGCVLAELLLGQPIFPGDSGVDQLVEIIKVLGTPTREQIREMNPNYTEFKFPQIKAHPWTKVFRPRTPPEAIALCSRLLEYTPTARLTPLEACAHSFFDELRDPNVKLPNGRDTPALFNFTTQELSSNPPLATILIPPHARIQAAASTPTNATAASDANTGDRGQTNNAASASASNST
Structure (SMILES),inhibition [1] [%],inhibition [2] [%],inhibition [3] [%],inhibition [4] [%],inhibition [5] [%],inhibition [6] [%],inhibition [7] [%],inhibition [8] [%],inhibition [9] [%],inhibition [10] [%],inhibition [11] [%],inhibition [12] [%],inhibition [13] [%],inhibition [14] [%],inhibition [15] [%],inhibition [16] [%],inhibition [17] [%],inhibition [18] [%],inhibition [19] [%],inhibition [20] [%]
Cc1nnc(-c2cccc(-c3ccc(C(=O)NCC4CC4)cc3)c2)o1,11.6,4.5,4.32,2.08,-0.47,3.54,6.68,2.73,5.62,5.36,6.64,-1.05,-0.94,4.85,12.2,3.66,7.35,3.76,3.54,4.5
c1ccc(-c2n[nH]cc2-c2ccnc(-c3ccc(OCCn4ccnc4)cc3)c2)nc1,4.83,-0.98,-1.32,-0.24,2.03,2.7,8.69,1.6,1.52,0.3,1.75,-3.24,-1.72,9.4,36.8,1.39,9.38,0.51,0.99,1.96
COc1cccc(-n2ncc3c(N/N=C/c4ccc(C(=O)NCCN(C)C)cc4)ncnc32)c1,79.4,47,78.8,49.5,75.8,2.47,3.96,1.34,4.38,3.11,2.75,1.28,0.91,2.36,11.8,0.2,3.19,3.46,23.5,4.06
O=C(O[C@H]1CN[C@H](C#Cc2cc3ncnc(Nc4ccc5c(ccn5Cc5cc(F)ccc5F)c4)c3s2)C1)N1CCOCC1,5.52,0.14,-1.46,0.47,2.6,5.66,5.74,3.73,5.12,4.98,2.72,-1.71,-2.33,5.28,8.23,3.16,5.47,2.39,5.7,3.21
CCn1c(-c2nonc2N)nc2cncc(C(=O)NCCNC)c21,42.3,0.25,10.2,-0.44,3.11,4.59,4.73,6.91,6.64,6.22,5.7,-3.21,-0.69,7.83,6.55,4.08,3.55,5.75,5.07,3.86
NC(=O)c1ccc2c(-c3ccnc(NCCCO)n3)c(-c3ccc(F)cc3)nn2c1,41.3,1.65,4.85,5.71,7.94,38,82.2,1.98,14.9,4.06,8.87,1.36,1.23,74.9,86.4,49.5,68.7,1.5,6.27,2.09
O=C1Nc2ccccc2/C1=C1\CCc2cc(O)ccc21,7.64,-1.14,7.57,0.76,10.8,5.71,9.88,5.77,6.56,5.82,4.54,0.01,-0.36,4.38,7.01,4.9,5.91,3.43,6.56,4.33
COc1ccccc1-c1cc(/C=C2\C(=O)Nc3ncc(Br)cc32)cc(Br)c1O,8.88,0.74,7.53,0.6,10.9,3.44,8.54,3.26,4.68,4.03,2.3,0.86,-0.04,2.73,11.3,5.59,5.73,0.15,9.18,2.49
c1cnn2ncc(-c3ccnc(NCCCN4CCOCC4)n3)c2c1,13,-1.15,6.02,-0.89,3.35,3.34,5.01,2.95,4.35,2.48,0.61,-0.52,-0.57,1.91,8.35,2.39,4.06,-1.15,4.03,-0.08
Fc1cccc(COc2ccc(Nc3ncncc3C#Cc3ccccc3)cc2Cl)c1,6.26,3.88,4.2,1.31,1.7,2.97,7.96,5.17,4.95,4.94,5.53,-0.87,0.58,6.33,11.6,3.77,8.28,-1.02,3.79,2.17
CC1(C)CC(n2cnc(-c3ccc(F)cc3)c2-c2ccnc(N)n2)CC(C)(C)N1,6.07,-1.4,-0.7,-0.06,1.62,-1.22,4.24,-0.07,-0.08,0.44,1.92,-0.06,-1.33,64.5,77.6,13.6,55.7,1.83,1.42,0.38
NS(=O)(=O)c1cccc(N/C=C2\C(=O)Nc3ccccc32)c1,19.7,-0.03,2.88,0.43,4.51,7.2,10.9,2.99,4.54,1.72,1.27,-0.21,0.27,7.96,13.5,6.33,9.54,1.07,5.02,1.32
Cc1c2ccc(N(C)c3ccnc(Nc4cccc(S(N)(=O)=O)c4)n3)cc2nn1C,10.7,-4.42,-0.84,-0.24,10.6,3.51,7.66,4.96,5.77,5.75,4.37,-0.02,-0.13,2.68,17.1,7.06,16,5.49,5.64,5.17
